Assays:
Assay in all cases: DAPPL (digital affinity profiling via proximity ligation, sequencing); 10 mM Tris-HCl pH 7.5, 50 mM NaCl, 1 mM DTT, 4% glycerol, room temperature, 30 min; GST-TFs on glutathione beads, 16-mer random dsDNA library, 0.1% formaldehyde crosslink after washing; high values mean tight binding
FLI1 = biological target: T1, FLI1 (Homo sapiens, UniProt Q01543 1-452); conditions: protein: recombinant; tags: N-terminal GST; dsDNA, one strand shown
T1 sequence: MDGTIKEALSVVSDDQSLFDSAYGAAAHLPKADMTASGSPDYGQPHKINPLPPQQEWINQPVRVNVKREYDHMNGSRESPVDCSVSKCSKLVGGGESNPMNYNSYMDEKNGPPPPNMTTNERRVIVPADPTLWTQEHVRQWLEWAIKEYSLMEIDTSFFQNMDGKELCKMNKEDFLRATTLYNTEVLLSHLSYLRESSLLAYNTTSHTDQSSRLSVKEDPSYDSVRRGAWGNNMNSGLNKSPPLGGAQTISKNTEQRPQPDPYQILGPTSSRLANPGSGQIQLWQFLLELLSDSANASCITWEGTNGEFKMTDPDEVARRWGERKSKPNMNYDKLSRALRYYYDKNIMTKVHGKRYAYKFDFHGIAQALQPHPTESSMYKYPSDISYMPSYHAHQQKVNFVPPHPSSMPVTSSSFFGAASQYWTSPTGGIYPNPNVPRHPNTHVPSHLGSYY
Summary of the method: (§1)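 A tag-only sample was pooled with DNA-barcoded human transcription factors that had been expressed in yeast as GST fusions and captured on glutathione beads. The pools were incubated for 30 min at room temperature with 200 nmole of a random double-stranded 16-mer DNA library in Tris/NaCl/DTT/glycerol buffer, then washed, crosslinked with 0.1% formaldehyde, proximity-ligated (BsaI/T4 ligase, 1 h, 37 °C), PCR-amplified and sequenced on an Illumina NextSeq500. Binding signal is each hexamer's read frequency for a factor divided by its frequency for the tag-only sample.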

ELK1 = biological target: T2, ELK1 (Homo sapiens, UniProt P19419 1-428); conditions: protein: recombinant; tags: N-terminal GST; dsDNA, one strand shown
T2 sequence: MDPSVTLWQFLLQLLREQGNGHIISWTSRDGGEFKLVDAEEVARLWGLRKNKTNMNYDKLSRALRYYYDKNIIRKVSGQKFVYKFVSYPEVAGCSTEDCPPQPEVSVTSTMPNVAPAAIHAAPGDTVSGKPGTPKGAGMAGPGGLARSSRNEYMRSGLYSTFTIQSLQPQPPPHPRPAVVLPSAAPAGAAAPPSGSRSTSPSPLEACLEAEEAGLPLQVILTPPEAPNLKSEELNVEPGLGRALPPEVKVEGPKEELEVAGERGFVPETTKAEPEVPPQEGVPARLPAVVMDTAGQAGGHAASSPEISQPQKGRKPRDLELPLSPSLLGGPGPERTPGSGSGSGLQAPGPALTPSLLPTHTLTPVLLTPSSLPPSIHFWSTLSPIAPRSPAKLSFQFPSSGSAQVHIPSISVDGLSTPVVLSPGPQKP
Summary of the method: as §1

GABPA = biological target: T3, GABPA (Homo sapiens, UniProt Q06546 1-454); conditions: protein: recombinant; tags: N-terminal GST; dsDNA, one strand shown
T3 sequence: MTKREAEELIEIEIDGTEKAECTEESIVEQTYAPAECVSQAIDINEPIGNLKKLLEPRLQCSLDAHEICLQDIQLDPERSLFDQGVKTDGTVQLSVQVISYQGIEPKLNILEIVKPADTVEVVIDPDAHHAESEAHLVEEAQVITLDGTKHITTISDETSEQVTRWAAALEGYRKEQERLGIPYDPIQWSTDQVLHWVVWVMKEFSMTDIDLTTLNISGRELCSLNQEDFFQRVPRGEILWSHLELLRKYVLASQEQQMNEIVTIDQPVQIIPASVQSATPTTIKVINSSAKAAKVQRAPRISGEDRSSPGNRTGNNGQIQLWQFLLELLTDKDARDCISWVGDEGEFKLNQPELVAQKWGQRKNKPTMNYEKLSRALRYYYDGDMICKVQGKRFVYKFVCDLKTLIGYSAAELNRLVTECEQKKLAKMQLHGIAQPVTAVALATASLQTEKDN
Summary of the method: as §1

ERG = biological target: T4, ERG (Homo sapiens, UniProt P11308 1-479); conditions: protein: recombinant; tags: N-terminal GST; dsDNA, one strand shown
T4 sequence: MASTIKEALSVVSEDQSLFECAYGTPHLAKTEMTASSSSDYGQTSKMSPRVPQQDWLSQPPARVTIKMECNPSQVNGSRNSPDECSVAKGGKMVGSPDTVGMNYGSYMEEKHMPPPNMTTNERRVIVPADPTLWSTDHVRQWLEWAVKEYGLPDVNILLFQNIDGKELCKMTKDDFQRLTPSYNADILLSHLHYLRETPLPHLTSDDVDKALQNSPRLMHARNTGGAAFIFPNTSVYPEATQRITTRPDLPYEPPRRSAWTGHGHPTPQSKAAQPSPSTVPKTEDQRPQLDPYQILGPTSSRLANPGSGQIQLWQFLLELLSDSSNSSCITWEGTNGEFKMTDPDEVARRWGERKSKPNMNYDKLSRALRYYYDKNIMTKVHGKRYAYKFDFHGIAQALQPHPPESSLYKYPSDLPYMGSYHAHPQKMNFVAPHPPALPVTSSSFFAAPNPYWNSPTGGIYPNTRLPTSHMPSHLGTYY
Summary of the method: as §1

ELF1 = ELF1 (Homo sapiens, UniProt P32519 1-619); conditions: protein: recombinant; tags: N-terminal GST; dsDNA, one strand shown
Summary of the method: as §1

EHF = biological target: T5, EHF (Homo sapiens, UniProt Q9NZC4 1-300); conditions: protein: recombinant; tags: N-terminal GST; dsDNA, one strand shown
T5 sequence: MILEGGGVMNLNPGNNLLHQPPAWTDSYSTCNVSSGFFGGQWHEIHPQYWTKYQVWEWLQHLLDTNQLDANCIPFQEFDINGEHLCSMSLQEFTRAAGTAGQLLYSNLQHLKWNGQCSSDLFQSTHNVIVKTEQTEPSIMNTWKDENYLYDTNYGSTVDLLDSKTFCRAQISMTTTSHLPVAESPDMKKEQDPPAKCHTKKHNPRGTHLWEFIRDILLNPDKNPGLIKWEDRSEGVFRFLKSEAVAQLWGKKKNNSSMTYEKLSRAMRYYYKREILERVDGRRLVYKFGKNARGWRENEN
Summary of the method: as §1

SPI1 = SPI1 (Homo sapiens, UniProt P17947 1-270); conditions: protein: recombinant; tags: N-terminal GST; dsDNA, one strand shown
Summary of the method: as §1

SPIB = SPIB (Homo sapiens, UniProt Q01892 1-262); conditions: protein: recombinant; tags: N-terminal GST; dsDNA, one strand shown
Summary of the method: as §1

ELK3 = biological target: T6, ELK3 (Homo sapiens, UniProt P41970 1-407); conditions: protein: recombinant; tags: N-terminal GST; dsDNA, one strand shown
T6 sequence: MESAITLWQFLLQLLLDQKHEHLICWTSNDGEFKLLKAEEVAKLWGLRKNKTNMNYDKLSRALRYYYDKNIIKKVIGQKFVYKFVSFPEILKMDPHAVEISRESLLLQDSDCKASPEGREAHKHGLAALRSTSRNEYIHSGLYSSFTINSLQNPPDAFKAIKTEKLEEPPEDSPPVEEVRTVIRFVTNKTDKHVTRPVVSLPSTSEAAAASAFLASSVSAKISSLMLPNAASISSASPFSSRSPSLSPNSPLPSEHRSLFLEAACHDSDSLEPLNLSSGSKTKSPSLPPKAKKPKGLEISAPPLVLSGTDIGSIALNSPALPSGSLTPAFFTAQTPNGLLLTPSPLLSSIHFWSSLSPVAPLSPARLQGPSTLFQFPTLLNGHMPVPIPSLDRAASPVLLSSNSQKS
Summary of the method: as §1

FEV = biological target: T7, FEV (Homo sapiens, UniProt Q99581 1-238); conditions: protein: recombinant; tags: N-terminal GST; dsDNA, one strand shown
T7 sequence: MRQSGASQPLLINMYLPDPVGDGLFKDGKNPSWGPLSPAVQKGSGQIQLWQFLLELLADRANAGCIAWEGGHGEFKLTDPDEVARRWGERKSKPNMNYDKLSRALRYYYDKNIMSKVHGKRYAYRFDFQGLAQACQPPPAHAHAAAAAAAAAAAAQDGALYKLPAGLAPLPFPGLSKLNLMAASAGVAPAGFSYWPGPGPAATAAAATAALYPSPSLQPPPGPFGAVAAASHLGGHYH
Summary of the method: as §1

ETV5 = ETV5 (Homo sapiens, UniProt P41161 1-510); conditions: protein: recombinant; tags: N-terminal GST; dsDNA, one strand shown
Summary of the method: as §1

HSF1 = HSF1 (Homo sapiens, UniProt Q00613 1-529); conditions: protein: recombinant; tags: N-terminal GST; chain copies: 3; dsDNA, one strand shown
Summary of the method: as §1

SPIC = biological target: T8, SPIC (Homo sapiens, UniProt Q8N5J4 1-248); conditions: protein: recombinant; tags: N-terminal GST; dsDNA, one strand shown
T8 sequence: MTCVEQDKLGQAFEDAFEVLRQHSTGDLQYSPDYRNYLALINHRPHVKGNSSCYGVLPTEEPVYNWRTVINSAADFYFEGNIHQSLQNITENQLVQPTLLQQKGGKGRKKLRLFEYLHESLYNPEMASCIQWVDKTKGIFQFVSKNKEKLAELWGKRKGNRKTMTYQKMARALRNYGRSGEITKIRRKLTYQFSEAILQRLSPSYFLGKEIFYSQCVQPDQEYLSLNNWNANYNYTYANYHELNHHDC
Summary of the method: as §1

ELF4 = ELF4 (Homo sapiens, UniProt Q99607 1-663); conditions: protein: recombinant; tags: N-terminal GST; dsDNA, one strand shown
Summary of the method: as §1

ELK4 = biological target: T9, ELK4 (Homo sapiens, UniProt P28324-2 1-405); conditions: protein: recombinant; tags: N-terminal GST; dsDNA, one strand shown
T9 sequence: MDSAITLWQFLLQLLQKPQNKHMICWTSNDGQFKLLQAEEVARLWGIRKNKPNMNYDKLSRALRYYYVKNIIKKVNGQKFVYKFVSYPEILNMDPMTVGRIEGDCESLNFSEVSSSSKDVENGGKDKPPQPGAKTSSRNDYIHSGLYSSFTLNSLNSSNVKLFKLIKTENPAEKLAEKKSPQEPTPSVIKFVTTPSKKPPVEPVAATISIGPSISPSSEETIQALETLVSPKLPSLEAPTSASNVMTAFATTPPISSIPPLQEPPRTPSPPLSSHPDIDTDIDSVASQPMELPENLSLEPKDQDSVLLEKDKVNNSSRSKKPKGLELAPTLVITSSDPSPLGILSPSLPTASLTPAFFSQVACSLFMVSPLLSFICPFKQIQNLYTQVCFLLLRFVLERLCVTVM
Summary of the method: as §1

ETV2 = biological target: T10, ETV2 (Homo sapiens, UniProt O00321 1-342); conditions: protein: recombinant; tags: N-terminal GST; dsDNA, one strand shown
T10 sequence: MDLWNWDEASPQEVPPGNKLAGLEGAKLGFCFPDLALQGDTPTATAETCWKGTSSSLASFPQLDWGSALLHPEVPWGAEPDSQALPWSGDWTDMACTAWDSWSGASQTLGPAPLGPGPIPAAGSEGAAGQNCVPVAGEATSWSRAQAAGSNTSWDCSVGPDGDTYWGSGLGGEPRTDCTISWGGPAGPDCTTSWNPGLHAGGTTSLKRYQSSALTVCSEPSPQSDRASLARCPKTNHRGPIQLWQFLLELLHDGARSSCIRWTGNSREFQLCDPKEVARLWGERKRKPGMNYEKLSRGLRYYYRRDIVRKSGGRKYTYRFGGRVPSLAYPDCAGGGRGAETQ
Summary of the method: as §1

ELF3 = biological target: T11, ELF3 (Homo sapiens, UniProt P78545 1-371); conditions: protein: recombinant; tags: N-terminal GST; dsDNA, one strand shown
T11 sequence: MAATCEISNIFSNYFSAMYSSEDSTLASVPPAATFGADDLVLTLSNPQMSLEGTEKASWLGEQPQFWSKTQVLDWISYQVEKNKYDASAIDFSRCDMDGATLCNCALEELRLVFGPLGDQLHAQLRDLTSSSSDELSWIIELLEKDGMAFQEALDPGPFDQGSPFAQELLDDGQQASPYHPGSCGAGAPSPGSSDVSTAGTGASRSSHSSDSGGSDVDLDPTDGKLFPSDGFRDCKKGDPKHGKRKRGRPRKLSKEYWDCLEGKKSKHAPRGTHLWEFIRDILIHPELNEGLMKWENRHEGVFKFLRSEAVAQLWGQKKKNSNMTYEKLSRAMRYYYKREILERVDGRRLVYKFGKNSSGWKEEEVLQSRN
Summary of the method: as §1

CRX = CRX (Homo sapiens, UniProt O43186 1-299); conditions: protein: recombinant; tags: N-terminal GST; dsDNA, one strand shown
Summary of the method: as §1

ETV1 = ETV1 (Homo sapiens, UniProt P50549 1-477); conditions: protein: recombinant; tags: N-terminal GST; dsDNA, one strand shown
Summary of the method: as §1

Sequence of ETV5 (P41161 whole entry): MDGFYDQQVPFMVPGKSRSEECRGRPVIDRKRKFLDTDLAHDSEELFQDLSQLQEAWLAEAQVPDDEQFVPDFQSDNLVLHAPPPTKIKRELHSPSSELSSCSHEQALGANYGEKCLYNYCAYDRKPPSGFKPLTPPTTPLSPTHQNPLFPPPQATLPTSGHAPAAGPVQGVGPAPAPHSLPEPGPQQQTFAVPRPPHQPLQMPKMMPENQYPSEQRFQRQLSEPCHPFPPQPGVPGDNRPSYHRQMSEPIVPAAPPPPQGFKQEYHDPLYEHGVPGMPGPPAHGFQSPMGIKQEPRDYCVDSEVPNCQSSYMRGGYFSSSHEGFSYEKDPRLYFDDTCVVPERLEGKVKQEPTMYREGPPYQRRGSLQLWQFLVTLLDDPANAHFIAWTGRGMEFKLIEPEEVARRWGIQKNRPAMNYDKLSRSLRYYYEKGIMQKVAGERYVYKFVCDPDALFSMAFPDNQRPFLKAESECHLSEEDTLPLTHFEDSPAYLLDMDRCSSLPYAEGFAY
Sequence of ELF4 (Q99607 whole entry): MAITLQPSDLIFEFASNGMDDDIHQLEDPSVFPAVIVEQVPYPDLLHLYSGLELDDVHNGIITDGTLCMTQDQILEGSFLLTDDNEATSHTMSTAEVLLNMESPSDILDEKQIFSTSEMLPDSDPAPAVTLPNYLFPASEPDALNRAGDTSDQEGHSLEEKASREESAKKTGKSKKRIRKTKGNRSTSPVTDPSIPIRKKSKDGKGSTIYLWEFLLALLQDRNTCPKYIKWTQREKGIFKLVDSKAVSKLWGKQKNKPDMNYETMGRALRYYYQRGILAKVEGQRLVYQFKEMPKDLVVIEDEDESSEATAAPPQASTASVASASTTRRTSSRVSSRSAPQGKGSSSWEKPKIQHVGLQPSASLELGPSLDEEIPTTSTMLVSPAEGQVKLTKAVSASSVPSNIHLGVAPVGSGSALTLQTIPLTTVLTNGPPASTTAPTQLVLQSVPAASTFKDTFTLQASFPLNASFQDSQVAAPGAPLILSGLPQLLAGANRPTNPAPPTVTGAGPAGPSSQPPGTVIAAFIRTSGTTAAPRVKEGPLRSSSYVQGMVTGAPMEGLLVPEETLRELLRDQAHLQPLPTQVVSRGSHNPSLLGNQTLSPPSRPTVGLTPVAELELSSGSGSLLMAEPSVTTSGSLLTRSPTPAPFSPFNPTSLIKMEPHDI
Sequence of SPIB (Q01892 whole entry): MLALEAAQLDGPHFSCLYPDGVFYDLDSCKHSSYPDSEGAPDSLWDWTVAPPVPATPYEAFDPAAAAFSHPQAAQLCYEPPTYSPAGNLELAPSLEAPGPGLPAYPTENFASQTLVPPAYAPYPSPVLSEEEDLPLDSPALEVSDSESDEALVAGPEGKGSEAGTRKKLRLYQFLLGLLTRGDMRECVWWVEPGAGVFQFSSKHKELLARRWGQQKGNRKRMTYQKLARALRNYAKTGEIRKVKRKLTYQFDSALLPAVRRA
Sequence of HSF1 (Q00613 whole entry): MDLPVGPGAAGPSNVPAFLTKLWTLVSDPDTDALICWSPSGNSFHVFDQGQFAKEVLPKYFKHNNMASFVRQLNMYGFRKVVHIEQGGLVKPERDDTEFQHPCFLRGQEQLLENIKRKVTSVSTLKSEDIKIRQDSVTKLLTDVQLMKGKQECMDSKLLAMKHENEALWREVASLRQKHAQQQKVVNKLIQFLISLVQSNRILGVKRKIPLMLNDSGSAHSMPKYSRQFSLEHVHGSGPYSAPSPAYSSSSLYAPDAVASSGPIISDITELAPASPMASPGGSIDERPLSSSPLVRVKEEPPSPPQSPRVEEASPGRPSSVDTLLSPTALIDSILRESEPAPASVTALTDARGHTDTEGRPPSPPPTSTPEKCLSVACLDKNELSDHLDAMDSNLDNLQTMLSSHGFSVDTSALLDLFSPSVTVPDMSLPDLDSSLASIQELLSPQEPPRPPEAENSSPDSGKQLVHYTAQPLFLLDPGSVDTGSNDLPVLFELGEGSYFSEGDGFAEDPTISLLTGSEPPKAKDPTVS
Sequence of ELF1 (P32519 whole entry): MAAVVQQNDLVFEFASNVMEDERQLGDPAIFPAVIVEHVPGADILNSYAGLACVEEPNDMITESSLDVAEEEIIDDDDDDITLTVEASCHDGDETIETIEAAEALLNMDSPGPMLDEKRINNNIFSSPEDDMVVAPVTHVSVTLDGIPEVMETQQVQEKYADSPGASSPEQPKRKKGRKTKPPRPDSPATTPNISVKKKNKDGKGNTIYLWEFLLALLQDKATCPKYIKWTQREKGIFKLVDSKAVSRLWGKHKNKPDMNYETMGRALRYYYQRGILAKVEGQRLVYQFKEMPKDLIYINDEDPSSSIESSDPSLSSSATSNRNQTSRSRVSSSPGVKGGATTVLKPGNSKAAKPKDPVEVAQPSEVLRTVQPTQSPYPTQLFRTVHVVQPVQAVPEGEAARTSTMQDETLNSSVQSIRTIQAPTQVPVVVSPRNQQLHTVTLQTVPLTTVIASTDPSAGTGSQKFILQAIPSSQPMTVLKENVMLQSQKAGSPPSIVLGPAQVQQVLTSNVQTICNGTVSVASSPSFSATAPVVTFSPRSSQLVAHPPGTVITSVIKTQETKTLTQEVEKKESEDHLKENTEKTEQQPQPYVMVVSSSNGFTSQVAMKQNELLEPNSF
Sequence of CRX (O43186 whole entry): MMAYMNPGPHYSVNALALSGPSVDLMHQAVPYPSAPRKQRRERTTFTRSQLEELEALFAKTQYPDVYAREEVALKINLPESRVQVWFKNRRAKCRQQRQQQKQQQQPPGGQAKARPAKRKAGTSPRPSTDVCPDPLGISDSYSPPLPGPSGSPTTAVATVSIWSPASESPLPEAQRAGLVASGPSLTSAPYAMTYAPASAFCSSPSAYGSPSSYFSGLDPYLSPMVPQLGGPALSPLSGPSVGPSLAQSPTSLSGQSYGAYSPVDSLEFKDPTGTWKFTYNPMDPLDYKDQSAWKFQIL
Sequence of ETV1 (P50549 whole entry): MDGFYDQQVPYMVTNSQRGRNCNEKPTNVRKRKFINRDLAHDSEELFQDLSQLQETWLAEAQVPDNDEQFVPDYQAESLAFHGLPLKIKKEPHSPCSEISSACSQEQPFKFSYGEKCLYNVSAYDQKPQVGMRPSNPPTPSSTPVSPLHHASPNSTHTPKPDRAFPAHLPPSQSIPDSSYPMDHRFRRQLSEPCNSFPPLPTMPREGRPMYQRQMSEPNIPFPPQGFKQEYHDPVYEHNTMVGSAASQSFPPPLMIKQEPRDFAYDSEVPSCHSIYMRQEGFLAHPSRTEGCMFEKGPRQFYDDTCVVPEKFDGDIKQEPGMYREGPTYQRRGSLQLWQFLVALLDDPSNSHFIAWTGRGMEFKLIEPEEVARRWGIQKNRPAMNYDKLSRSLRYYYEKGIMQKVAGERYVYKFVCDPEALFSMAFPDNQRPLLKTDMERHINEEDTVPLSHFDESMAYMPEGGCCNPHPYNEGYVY

TGGCTC
binding signal (FLI1): 1.4 fold enrichment (6-mer frequency, TF over GST control) | binding signal (ELK1): 1.43 fold enrichment (6-mer frequency, TF over GST control) | binding signal (GABPA): 1.47 fold enrichment (6-mer frequency, TF over GST control) | binding signal (ERG): 1.43 fold enrichment (6-mer frequency, TF over GST control) | binding signal (ELF1): 1.46 fold enrichment (6-mer frequency, TF over GST control) | binding signal (EHF): 1.34 fold enrichment (6-mer frequency, TF over GST control) | binding signal (SPI1): 1.16 fold enrichment (6-mer frequency, TF over GST control) | binding signal (SPIB): 1.39 fold enrichment (6-mer frequency, TF over GST control) | binding signal (ELK3): 1.3 fold enrichment (6-mer frequency, TF over GST control) | binding signal (FEV): 1.39 fold enrichment (6-mer frequency, TF over GST control) | binding signal (ETV5): 1.3 fold enrichment (6-mer frequency, TF over GST control) | binding signal (HSF1): 1.36 fold enrichment (6-mer frequency, TF over GST control) | binding signal (SPIC): 1.46 fold enrichment (6-mer frequency, TF over GST control) | binding signal (ELF4): 1.35 fold enrichment (6-mer frequency, TF over GST control) | binding signal (ELK4): 1.5 fold enrichment (6-mer frequency, TF over GST control) | binding signal (ETV2): 1.61 fold enrichment (6-mer frequency, TF over GST control) | binding signal (ELF3): 1.44 fold enrichment (6-mer frequency, TF over GST control) | binding signal (CRX): 1.3 fold enrichment (6-mer frequency, TF over GST control) | binding signal (ETV1): 1.42 fold enrichment (6-mer frequency, TF over GST control)
